Compound activity: PubChem BioAssay, National Center for Advancing Translational Sciences (NCATS)
HepG2 viability = kills HepG2 cells in TGF-b inhibitor counter-screen. HepG2 CAGA-GFP viability, ATP luminescence, 18 h. Potency, µM (titrated, usually from 46.1 µM), without a hit: top-dose activity change, negative = cytotoxicity, usual class: cytotoxic. 410,000 compounds, 0.76% hits; further: potency means the concentration at half of the fitted maximal effect
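CellTiter-Glo luminescence gave cytotoxicity after 18 hours at 37 degrees C. The cells were HepG2 CAGA-GFP in 1% FBS DMEM, stimulated with 500 pg/mL TGF-beta after compound addition. %Activity was normalised to no-cell wells (complete cell-killing) and DMSO (no toxicity), and curves were fitted and classified.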
TGFb SMAD3 inh = inhibitors of TGF-b signaling | HepG2 CAGA-GFP TGF-b/SMAD3 reporter, GFP fluorescence, 18 h; TGF-beta stimulated, 500 pg/mL final | Potency, µM (series often up to 46.1 µM), for the others: at the highest dose activity, negative = inhibition, most hits filed as inhibitors | 410,000 compounds, 1.2% hits; further: potency means the concentration at half of the fitted maximal effect; on the % scale 0 is the no-effect control and ±100 the full control effect; nearly all actives have a fitted effect of over 65% in size
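HEPG2 CAGA-GFP, 1000 cells/well; 2 h settle, 37 C; cpd via pin tool; TGF-b 500 pg/mL final; 18 h, 37 C; GFP imaging ex488/em500-530; %Activity normalised to -TGF-b and +DMSO controls; CRC fit, curve class.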
S-ASM inh = inhibitors of human secretory acid sphingomyelinase. P17405. placental ASM, HMU-PC fluorogenic substrate, 60 min. Potency, µM (doses to about 57.5 µM), for inactives: top-dose activity change, negative = inhibition, actives largely listed as inhibitors. 340,000 compounds, 0.006% hits. AID 504937; further: potency means the concentration at half of the fitted maximal effect
Target sequence (P17405 47-631 limits assumed): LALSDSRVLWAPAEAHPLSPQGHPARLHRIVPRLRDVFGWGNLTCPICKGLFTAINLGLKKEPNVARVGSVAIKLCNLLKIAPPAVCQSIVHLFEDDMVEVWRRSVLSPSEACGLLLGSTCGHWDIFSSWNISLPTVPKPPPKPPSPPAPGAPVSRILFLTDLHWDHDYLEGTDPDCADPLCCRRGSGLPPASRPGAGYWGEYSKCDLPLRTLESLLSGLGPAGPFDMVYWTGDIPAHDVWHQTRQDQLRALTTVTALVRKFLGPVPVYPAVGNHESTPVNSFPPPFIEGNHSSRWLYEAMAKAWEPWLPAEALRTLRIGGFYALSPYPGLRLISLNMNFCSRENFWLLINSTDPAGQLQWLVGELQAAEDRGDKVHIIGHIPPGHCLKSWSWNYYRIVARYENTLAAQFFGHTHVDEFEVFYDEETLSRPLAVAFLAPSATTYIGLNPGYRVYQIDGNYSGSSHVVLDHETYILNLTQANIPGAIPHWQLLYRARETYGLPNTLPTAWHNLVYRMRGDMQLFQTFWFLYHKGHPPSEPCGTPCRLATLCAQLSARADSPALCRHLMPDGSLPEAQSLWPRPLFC
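Human placenta-derived ASM preincubated with compound 10 min at room temperature, then reacted with 9 uM (final) fluorogenic HMU-PC substrate for 60 min at 37 C. Stop solution raises pH to 10; fluorescence read at Ex 386/Em 447 nm.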
TDP1 cell CPT = DT40-hTDP1 cell growth loss with CPT | chicken DT40 Tdp1-/-;hTDP1 cells + 20 nM CPT, ATP luminescence, 48 h | Potency, µM (top dose mostly 46.2 µM), for inactives: at the top dose activity change, negative = growth inhibition, most hits filed as inhibitors | 420,000 compounds, 12% hits; further: potency means the concentration at half of the fitted maximal effect; on the % scale 0 is the no-effect control and ±100 the full control effect; nearly all actives have a fitted effect of over 55% in size
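Chicken DT40 Tdp1-/- cells stably complemented with human TDP1 were seeded at 400 cells/well in medium containing 20 nM camptothecin, exposed to pin-transferred compounds, and grown at 37 °C for at least 48 hr. Viability was read as ATP luminescence.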
IL1B secr inh = inhibitors of inflammasome signaling (IL-1 beta secretion) | AID 743279 | activity change, % at 57.5 µM | 360,000 compounds, 4.7% hits | THP-1 LPS/ATP IL-1B secretion, AlphaLISA, 16 h; stronger effect = lower value; in the data active means activity change below about -50%; inconclusive means mostly about -30% to -49%; further: on the % scale 0 is the no-effect control and ±100 the full control effect
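Secreted IL-1B measured by AlphaLISA bead assay after 16 h compound exposure of THP-1 cells; compounds (final up to 57.5 uM) added 1 h before LPS (250 ng/mL) and ATP (1.25 mM) stimulation; lower signal means less secretion.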
DT40 TDP1 no CPT = qHTS for Inhibitors of human tyrosyl-DNA phosphodiesterase 1 (TDP1): qHTS in cells in absence of CPT. DT40 Tdp1-/- hTDP1 cells, no CPT, ATP luminescence, 48 h. 420,000 compounds, 15% hits. Potency, µM (titrated, usually from 46.2 µM), inactives show at the top dose activity change, negative = growth inhibition, hits mostly inhibitors. AID 686978, 2013; further: potency means the concentration at half of the fitted maximal effect; on the % scale 0 is the no-effect control and ±100 the full control effect; nearly all actives have a fitted effect of over 55% in size
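Camptothecin absent (DMSO only). Human TDP1-complemented DT40 knockout cells, 400 cells/well, 37 °C for minimum 48 hr; ATP measured via CellTiter-Glo, 30 min dark incubation, luminescence.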
The depositor's hits bear a star; ? = inconclusive; · = no result given. Most compounds without a hit are left out; they make up all but 19% or so of the library. Unless noted, the call rests on the fitted dose curve; in most records, active means well fitted curve in the direction sought with a large enough effect; inconclusive means small, poorly fitted or top-dose-only effect, or another doubt; inactive means no such curve, though single readings can be large; an effect the other way counts as inactive or inconclusive.

SMILES	HepG2 viability	TGFb SMAD3 inh	S-ASM inh	TDP1 cell CPT	IL1B secr inh	DT40 TDP1 no CPT
COc1ccc(-n2c(SCC(=O)c3ccccc3)nc3c([nH]c4ccccc43)c2=O)cc1	-10%	5%	·	-18%	·	-13%
CCOC(=O)c1cc(-c2ccc(F)cc2)n(CCC(=O)NC2CCC(C)CC2)c1C (stereo not given)	-29%	-14%	·	?	·	16µM*
CC(Oc1ccccc1)C(=O)Nc1ccc(C(N)=O)cc1 (stereo not given)	1%	-1%	-5%	-10%	11	-9%
COc1ccc(NC(=O)C2C(c3ccc4c(c3)OCO4)=Nc3ccccc3N2C(C)=O)cc1 (stereo not given)	·	·	·	?	-7	?
O=C(CSC1=NCCS1)Nc1cccc2ccccc12	2%	-13%	-1%	?	-5	16µM*
COc1cccc(CNC(=O)CN2C(=O)CCSc3ccc(S(=O)(=O)N4CCCC4)cc32)c1	-6%	-20%	-6%	-1%	?	13%
CCOC(=O)C1CCC(CN(Cc2cccc(Br)c2)S(=O)(=O)c2ccc(Cl)cc2)CC1 (stereo not given)	4%	-12%	·	29µM*	·	21µM*
CCN1C(=O)N(C(C)=O)C2C1N(C(C)=O)C(=O)N2C(C)=O (stereo not given)	-3%	2%	-2%	20%	10	-1%
Cc1cc(C)cc(C(=O)NC(=S)Nc2ccc3c(c2)OCCO3)c1	-7%	3%	-2%	16µM*	-16	?
Oc1ccc(-c2n[nH]c(=S)n2-c2ccc3c(c2)OCCO3)c(O)c1	-48%	14µM*	0%	?	-94*	?
CC(=O)c1ccc(NC(=O)C2(c3ccccc3)CC2(Cl)Cl)cc1 (stereo not given)	9%	4%	-11%	-16%	·	?
CNC(=O)c1ccc(Nc2nnc(-c3ccc(C)c(S(N)(=O)=O)c3)c3ccccc23)cc1	-1%	1%	25%	-6%	9	14%
CC(C)(C)OC(=O)N1CCC(c2c(C(=O)NCC3CCN(C4CCCC4)C3)cnn2-c2cccc(Cl)c2)CC1 (stereo not given)	-38%	?	1%	?	-56*	?
COc1ccccc1NC(=O)Nc1nc2ccc(S(N)(=O)=O)cc2s1	7%	-2%	-2%	?	-18	?
C/C(=N\NC(=O)c1cccc(Br)c1)c1cccnc1	-20%	1%	3%	-11%	-1	2%
COc1cc(CNC2CCCC2)cc(Cl)c1OCc1ccc(F)cc1	-93%	-26%	-1%	?	?	15µM*
CCn1c2ccccc2c2cc(NC(=O)COc3ccc(C)c(C)c3)ccc21	66%	62%	·	-15%	·	2%
COc1ccc(-c2cn3cccnc3n2)cc1NC(=O)c1c(F)cccc1F	-35%	-26%	·	?	·	26µM*
O=C(N/N=C/c1ccco1)c1cc(-c2ccc3ccccc3c2)n[nH]1	-91%	?	-26%	13µM*	-67*	23µM*
Cc1cccc(C)c1Nc1c(-c2ccccc2F)nc2cccc(C)n12	-35%	?	·	10µM*	·	-78%
NC(=O)c1nsc(C(=O)N(c2ccccc2)C(C(=O)NCc2ccc(F)cc2)c2ccc(O)cc2)c1N (stereo not given)	-17%	5%	169%	21µM*	-19	18µM*
CCN(C(=O)c1ccc(C(=O)N(CC)c2ccccc2C)cc1)c1ccccc1C	-32%	?	·	?	·	16µM*
